Source: PubChem BioAssay (NCATS)
Inconclusive results are not listed. A call without a number means that no potency is given here. Unmarked numbers belong to inactive results. Active and inactive are the calls of the source. Calls follow the shape of the dose curve; as a rule, active = well fitted inhibition curve with a large enough effect; inconclusive = small, poorly fitted or top-dose-only effect; inactive = flat fitted curve, though single readings scatter.

System: not listed separately
Experiment: Drug repurposing screens with cells derived from glioblastoma tumor samples (AID 1345199); also: nearly all actives have a fitted effect of over 40% in size
Settings: GBM patient neurospheres viability, ATP luminescence, 48 h; Potency: tumour line A unless noted; series mostly up to 45.9 µM; activity, negative = cell killing: at the top concentration
How it was run: (§1)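 Primary testing used CD133+ neurospheres from four GBM patients, seven concentrations, 48 h exposure and ATP-based viability; confirmation added three slower-growing patient lines.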

| SMILES | Potency |
| --- | --- |
| Cc1ccc(Cl)c(O)c1 | inactive |
| CS(=O)(=O)c1ccc(C(=O)C2C(=O)CCCC2=O)c([N+](=O)[O-])c1 | inactive |
| CN[C@@H](C)[C@H](O)c1ccccc1 | inactive |
| COC(=O)c1cncn1C(C)c1ccccc1 (configuration not stated) | inactive |
| CC(O)CN1CCN(CC(=O)[O-])CCN(CC(=O)[O-])CCN(CC(=O)[O-])CC1.[Gd+3] (configuration not stated) | inactive |
| O=C(O)COc1ccccc1 | inactive |
| C1CCC(NC2CCCCC2)CC1 | inactive |
| O=C(O)COc1nc(Cl)c(Cl)cc1Cl | inactive |
| C=CC(=O)NCNC(=O)C=C | inactive |
| O=C1C(I)=CC(=C(c2cc(I)c(O)c(I)c2)c2ccccc2C(=O)O)C=C1I | inactive |
| O=C(O)c1cc(Oc2ccc(C(F)(F)F)cc2Cl)ccc1[N+](=O)[O-] | inactive |
| Oc1ccc2c3c1O[C@H]1[C@@H](O)C=C[C@H]4[C@@H](C2)NCC[C@@]341 | inactive |
| CC(C)NCC(O)c1ccc([N+](=O)[O-])cc1 (configuration not stated) | inactive |
| CC[N+]1(CCOC(=O)C(O)(c2ccccc2)c2ccccc2)CCCCC1 | inactive |
| CCO/N=C(\CC)C1=C(O)CC(c2c(C)cc(C)cc2C)CC1=O (configuration not stated) | inactive |
| O=S(=O)(O)C(F)(F)C(F)(F)C(F)(F)C(F)(F)C(F)(F)C(F)(F)C(F)(F)C(F)(F)F | inactive |
| O=S(=O)(O)C(F)(F)C(F)(F)C(F)(F)C(F)(F)F | inactive |

System: astro (control astrocytes)
Experiment: as above
Settings: viability, ATP luminescence, 48 h; series mostly up to 45.9 µM; activity, negative = cell killing: at the top concentration
How it was run: as §1

| SMILES | activity, negative = cell killing | Potency |
| --- | --- | --- |
| Cc1ccc(Cl)c(O)c1 | -0.797% |  |
| CS(=O)(=O)c1ccc(C(=O)C2C(=O)CCCC2=O)c([N+](=O)[O-])c1 | -15.6% [at 91.6 µM] |  |
| CN[C@@H](C)[C@H](O)c1ccccc1 | -20.2% |  |
| COC(=O)c1cncn1C(C)c1ccccc1 (configuration not stated) | -10.6% |  |
| CC(O)CN1CCN(CC(=O)[O-])CCN(CC(=O)[O-])CCN(CC(=O)[O-])CC1.[Gd+3] (configuration not stated) |  | inactive |
| O=C(O)COc1ccccc1 | -7.68% |  |
| C1CCC(NC2CCCCC2)CC1 | -15.1% |  |
| O=C(O)COc1nc(Cl)c(Cl)cc1Cl | 5.98% [at 91.6 µM] |  |
| C=CC(=O)NCNC(=O)C=C | -13.5% [at 91.6 µM] |  |
| O=C(O)c1cc(Oc2ccc(C(F)(F)F)cc2Cl)ccc1[N+](=O)[O-] | -6.39% |  |
| Oc1ccc2c3c1O[C@H]1[C@@H](O)C=C[C@H]4[C@@H](C2)NCC[C@@]341 | -4.33% [at 108 µM] |  |
| CC(C)NCC(O)c1ccc([N+](=O)[O-])cc1 (configuration not stated) | -16.1% |  |
| CC[N+]1(CCOC(=O)C(O)(c2ccccc2)c2ccccc2)CCCCC1 | -7.72% |  |
| CCO/N=C(\CC)C1=C(O)CC(c2c(C)cc(C)cc2C)CC1=O (configuration not stated) | -22.7% [at 91.6 µM] |  |
| O=S(=O)(O)C(F)(F)C(F)(F)C(F)(F)C(F)(F)F | -19.7% [at 91.6 µM] |  |
